# PubChem BioAssay (NCI)
# About 79,000 compounds went through this panel and 15% of them were active in at least one assay; those are over-represented in the sample as a whole. Values without a mark were called inactive. Active and inactive are the calls of the source. No stated cut-off is given here; in the data, active means growth inhibition above about 70%; inactive means the rest.
# Legend:
# [1] = NCI Yeast Anticancer Drug Screen. Data for the rad52 strain (AID 147);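 further: 0% = growth of vehicle-treated control cultures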; conditions: S. cerevisiae rad52 mutant growth inhibition, active compounds read high
# Summary of the method: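 Growth of repair-deficient yeast cells was compared between compound-treated and vehicle-treated cultures to give percent inhibition.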
# [2] = NCI Yeast Anticancer Drug Screen. Data for the wt1 strain (AID 149);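 further: 0% = growth of vehicle-treated wt1 cultures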; conditions: S. cerevisiae wt1 strain (SPY 50644) growth inhibition, active compounds read high
# Summary of the method: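 Each compound is tested on wt1 yeast and the loss of growth versus vehicle gives the inhibition value.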
# [3] = NCI Yeast Anticancer Drug Screen. Data for the rad50EPP+ strain (AID 151);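 further: 0% = growth of vehicle-treated control cultures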; conditions: S. cerevisiae rad50 mutant strain, active compounds read high
# Summary of the method: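 Measured: growth inhibition of rad50EPP+ yeast. Reference: vehicle-treated controls. Screen uses strains with defined genetic alterations in DNA damage repair or cell cycle control.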
# [4] = NCI Yeast Anticancer Drug Screen. Data for the mgt1 strain (AID 153); conditions: S. cerevisiae mgt1 mutant growth inhibition, active compounds read high
# Summary of the method: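 Compounds were applied to mgt1 mutant yeast, and growth was then compared against vehicle-treated control cultures to give percent inhibition.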
# [5] = NCI Yeast Anticancer Drug Screen. Data for the rad50 strain (AID 155);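 further: 0% = growth of vehicle-only cultures of the same strain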; conditions: S. cerevisiae rad50 strain growth inhibition, active compounds read high
# Summary of the method: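 Vehicle-treated cultures provide the reference for the growth inhibition reported for compound-exposed, repair-deficient yeast.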
# [6] = NCI Yeast Anticancer Drug Screen. Data for the mec2-1 strain (AID 157); conditions: S. cerevisiae mec2-1 strain, active compounds read high
# Summary of the method: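 Compounds were applied to mec2-1 yeast cells. Their growth was then compared with that of vehicle-treated cultures to give growth inhibition.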
# [7] = NCI Yeast Anticancer Drug Screen. Data for the rad14 strain (AID 159);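 further: 0% = growth of vehicle-treated control cultures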; conditions: S. cerevisiae rad14 strain growth inhibition, active compounds read high
# Summary of the method: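 Inhibition of growth is reported for a repair-deficient yeast mutant following compound treatment, calculated relative to cultures that received vehicle.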
# [8] = NCI Yeast Anticancer Drug Screen. Data for the sgs1 mgt1 strain (AID 161);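 further: 0% = growth of cultures given vehicle only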; conditions: S. cerevisiae sgs1 mgt1 strain, active compounds read high
# Summary of the method: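 Compounds are added to genetically altered yeast, and growth is compared with cultures given vehicle alone to give percent inhibition.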
# [9] = NCI Yeast Anticancer Drug Screen. Data for the CLN2oe strain (AID 163);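 further: 0% = growth of vehicle-only control cultures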; conditions: S. cerevisiae CLN2oe strain, active compounds read high
# Summary of the method: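 Cells of an engineered yeast line with disturbed cell-cycle regulation are treated with compound. Inhibition of growth is then calculated relative to the vehicle-treated reference.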
# [10] = NCI Yeast Anticancer Drug Screen. Data for the cln2 rad14 strain (AID 165);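 further: 0% = growth equal to vehicle treated cultures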; conditions: S. cerevisiae cln2 rad14 strain, active compounds read high
# Summary of the method: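 Strain: cln2 rad14 yeast, altered in cell cycle control and DNA damage repair. Read-out: growth inhibition vs vehicle.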
# [11] = NCI Yeast Anticancer Drug Screen. Data for the bub3 strain (AID 167); conditions: S. cerevisiae bub3 mutant strain, active compounds read high
# Summary of the method: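 Mutant yeast screening strain plus compound; vehicle-treated cultures serve as the 0% inhibition reference.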
# [12] = NCI Yeast Anticancer Drug Screen. Data for the wt2 strain (AID 169); conditions: S. cerevisiae wt2 strain growth inhibition, active compounds read high
# Summary of the method: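 Growth of compound-treated yeast is measured and expressed as inhibition relative to vehicle-only controls.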
# [13] = NCI Yeast Anticancer Drug Screen. Data for the mlh1 strain (AID 171);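 further: 0% = growth of vehicle-treated control cultures of the same strain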; conditions: S. cerevisiae mlh1 strain growth inhibition, active compounds read high
# Summary of the method: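 Test agents were incubated with yeast bearing a defined DNA damage repair or cell cycle control alteration; values are growth inhibition normalised to vehicle-treated cultures.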
# [14] = NCI Yeast Anticancer Drug Screen. Data for the sgs1 strain (AID 173);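 further: 0% = growth of vehicle-only control cultures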; conditions: S. cerevisiae sgs1 mutant, active compounds read high
# Summary of the method: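 Strain with an altered DNA repair or cell cycle pathway exposed to compound. Growth then measured. Value = inhibition versus vehicle control.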
# [15] = NCI Yeast Anticancer Drug Screen. Data for the mlh1 rad18 strain (AID 175); conditions: S. cerevisiae mlh1 rad18 strain growth inhibition, active compounds read high
# Summary of the method: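 A repair-deficient yeast strain is exposed to test compound, and growth is scored relative to vehicle-treated controls.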
# [16] = NCI Yeast Anticancer Drug Screen. Data for the rad18 strain (AID 177); conditions: S. cerevisiae rad18 mutant growth inhibition, active compounds read high
# Summary of the method: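 DNA-repair-defective yeast; compound treatment; growth inhibition scored against vehicle.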
# [17] = at 5.0 µM (retest, dose inferred, filed as 0.5)
# [18] = at 50.0 µM (retest, dose inferred, filed as 5.0)
smiles,measurement,setting,value
NCCOc1ccc(/C(=C(/Cl)c2ccccc2)c2ccccc2)cc1,growth inhibition,[1]; at 1.2 µM,-10%
same,growth inhibition,[1]; at 3.7 µM,-15%
same,growth inhibition,[1]; at 11.0 µM,23%
same,growth inhibition,[1]; at 33.0 µM,98% (active)
same,growth inhibition,[1]; at 100.0 µM,96% (active)
same,growth inhibition,[2]; at 1.2 µM,1%
same,growth inhibition,[2]; at 3.7 µM,-4%
same,growth inhibition,[2]; at 11.0 µM,5%
same,growth inhibition,[2]; at 33.0 µM,98% (active)
same,growth inhibition,[2]; at 100.0 µM,97% (active)
same,growth inhibition,[3]; at 1.2 µM,0%
same,growth inhibition,[3]; at 3.7 µM,9%
same,growth inhibition,[3]; at 11.0 µM,15%
same,growth inhibition,[3]; at 33.0 µM,97% (active)
same,growth inhibition,[3]; at 100.0 µM,96% (active)
same,growth inhibition,[4]; at 1.2 µM,-6%
same,growth inhibition,[4]; at 3.7 µM,-7%
same,growth inhibition,[4]; at 11.0 µM,13%
same,growth inhibition,[4]; at 33.0 µM,98% (active)
same,growth inhibition,[4]; at 100.0 µM,96% (active)
same,growth inhibition,[5]; at 1.2 µM,-3%
same,growth inhibition,[5]; at 3.7 µM,3%
same,growth inhibition,[5]; [17],17%
same,growth inhibition,[5]; at 11.0 µM,39%
same,growth inhibition,[5]; at 33.0 µM,99% (active)
same,growth inhibition,[5]; [18],98% (active)
same,growth inhibition,[5]; at 50.0 µM,85.5% (active)
same,growth inhibition,[5]; at 100.0 µM,96% (active)
same,growth inhibition,[6]; at 1.2 µM,-5%
same,growth inhibition,[6]; at 3.7 µM,-17%
same,growth inhibition,[6]; [17],7%
same,growth inhibition,[6]; at 11.0 µM,11%
same,growth inhibition,[6]; at 33.0 µM,98% (active)
same,growth inhibition,[6]; [18],99% (active)
same,growth inhibition,[6]; at 50.0 µM,93.8% (active)
same,growth inhibition,[6]; at 100.0 µM,97% (active)
same,growth inhibition,[7]; at 1.2 µM,-16%
same,growth inhibition,[7]; at 3.7 µM,-18%
same,growth inhibition,[7]; at 11.0 µM,72% (active)
same,growth inhibition,[7]; at 33.0 µM,98% (active)
same,growth inhibition,[7]; at 100.0 µM,96% (active)
same,growth inhibition,[8]; [17],7%
same,growth inhibition,[8]; [18],98% (active)
same,growth inhibition,[8]; at 50.0 µM,92.7% (active)
same,growth inhibition,[9]; at 1.2 µM,18%
same,growth inhibition,[9]; at 3.7 µM,12%
same,growth inhibition,[9]; at 11.0 µM,36%
same,growth inhibition,[9]; at 33.0 µM,98% (active)
same,growth inhibition,[9]; at 100.0 µM,96% (active)
same,growth inhibition,[10]; [17],37%
same,growth inhibition,[10]; [18],98% (active)
same,growth inhibition,[10]; at 50.0 µM,92.2% (active)
same,growth inhibition,[11]; at 1.2 µM,0%
same,growth inhibition,[11]; at 3.7 µM,-35%
same,growth inhibition,[11]; [17],-11%
same,growth inhibition,[11]; at 11.0 µM,14%
same,growth inhibition,[11]; at 33.0 µM,99% (active)
same,growth inhibition,[11]; [18],98% (active)
same,growth inhibition,[11]; at 50.0 µM,91.8% (active)
same,growth inhibition,[11]; at 100.0 µM,96% (active)
same,growth inhibition,[12]; at 1.2 µM,-4%
same,growth inhibition,[12]; at 3.7 µM,0%
same,growth inhibition,[12]; at 11.0 µM,2%
same,growth inhibition,[12]; at 33.0 µM,98% (active)
same,growth inhibition,[12]; at 100.0 µM,97% (active)
same,growth inhibition,[13]; at 1.2 µM,18%
same,growth inhibition,[13]; at 3.7 µM,10%
same,growth inhibition,[13]; at 11.0 µM,34%
same,growth inhibition,[13]; at 33.0 µM,99% (active)
same,growth inhibition,[13]; at 100.0 µM,97% (active)
same,growth inhibition,[14]; at 1.2 µM,26%
same,growth inhibition,[14]; at 3.7 µM,23%
same,growth inhibition,[14]; at 11.0 µM,55%
same,growth inhibition,[14]; at 33.0 µM,99% (active)
same,growth inhibition,[14]; at 100.0 µM,97% (active)
same,growth inhibition,[15]; [17],-1%
same,growth inhibition,[15]; [18],98% (active)
same,growth inhibition,[15]; at 50.0 µM,88.7% (active)
same,growth inhibition,[16]; at 1.2 µM,16%
same,growth inhibition,[16]; at 3.7 µM,29%
same,growth inhibition,[16]; at 11.0 µM,30%
same,growth inhibition,[16]; at 33.0 µM,99% (active)
same,growth inhibition,[16]; at 100.0 µM,97% (active)
O=C1SS(=O)c2ccccc21 (stereo unspecified),growth inhibition,[1]; at 1.2 µM,11%
same,growth inhibition,[1]; at 3.7 µM,6%
same,growth inhibition,[1]; at 11.0 µM,8%
same,growth inhibition,[1]; at 33.0 µM,25%
same,growth inhibition,[1]; at 100.0 µM,76% (active)
same,growth inhibition,[2]; at 1.2 µM,-5%
same,growth inhibition,[2]; at 3.7 µM,-2%
same,growth inhibition,[2]; at 11.0 µM,12%
same,growth inhibition,[2]; at 33.0 µM,-5%
same,growth inhibition,[2]; at 100.0 µM,67%
same,growth inhibition,[3]; at 1.2 µM,7%
same,growth inhibition,[3]; at 3.7 µM,5%
same,growth inhibition,[3]; at 11.0 µM,7%
same,growth inhibition,[3]; at 33.0 µM,23%
same,growth inhibition,[3]; at 100.0 µM,65%
same,growth inhibition,[4]; at 1.2 µM,9%
same,growth inhibition,[4]; at 3.7 µM,12%
same,growth inhibition,[4]; at 11.0 µM,12%
same,growth inhibition,[4]; at 33.0 µM,42%
same,growth inhibition,[4]; at 100.0 µM,83% (active)
same,growth inhibition,[5]; at 1.2 µM,5%
same,growth inhibition,[5]; at 3.7 µM,0%
same,growth inhibition,[5]; [17],32%
same,growth inhibition,[5]; at 11.0 µM,2%
same,growth inhibition,[5]; at 33.0 µM,26%
same,growth inhibition,[5]; [18],89% (active)
same,growth inhibition,[5]; at 50.0 µM,34.1%
same,growth inhibition,[5]; at 100.0 µM,79% (active)
same,growth inhibition,[6]; at 1.2 µM,5%
same,growth inhibition,[6]; at 3.7 µM,18%
same,growth inhibition,[6]; [17],27%
same,growth inhibition,[6]; at 11.0 µM,-3%
same,growth inhibition,[6]; at 33.0 µM,13%
same,growth inhibition,[6]; [18],99% (active)
same,growth inhibition,[6]; at 50.0 µM,44.1%
same,growth inhibition,[6]; at 100.0 µM,83% (active)
same,growth inhibition,[7]; at 1.2 µM,-11%
same,growth inhibition,[7]; at 3.7 µM,-3%
same,growth inhibition,[7]; at 11.0 µM,-17%
same,growth inhibition,[7]; at 33.0 µM,-4%
same,growth inhibition,[7]; at 100.0 µM,61%
same,growth inhibition,[8]; [17],34%
same,growth inhibition,[8]; [18],85% (active)
same,growth inhibition,[8]; at 50.0 µM,50%
same,growth inhibition,[9]; at 1.2 µM,7%
same,growth inhibition,[9]; at 3.7 µM,13%
same,growth inhibition,[9]; at 11.0 µM,17%
same,growth inhibition,[9]; at 33.0 µM,24%
same,growth inhibition,[9]; at 100.0 µM,57%
same,growth inhibition,[10]; [17],11%
same,growth inhibition,[10]; [18],38%
same,growth inhibition,[10]; at 50.0 µM,5.75%
same,growth inhibition,[11]; at 1.2 µM,-5%
same,growth inhibition,[11]; at 3.7 µM,2%
same,growth inhibition,[11]; [17],24%
same,growth inhibition,[11]; at 11.0 µM,-5%
same,growth inhibition,[11]; at 33.0 µM,0%
same,growth inhibition,[11]; [18],96% (active)
same,growth inhibition,[11]; at 50.0 µM,40.3%
same,growth inhibition,[11]; at 100.0 µM,89% (active)
same,growth inhibition,[12]; at 1.2 µM,7%
same,growth inhibition,[12]; at 3.7 µM,8%
same,growth inhibition,[12]; at 11.0 µM,8%
same,growth inhibition,[12]; at 33.0 µM,17%
same,growth inhibition,[12]; at 100.0 µM,66%
same,growth inhibition,[13]; at 1.2 µM,6%
same,growth inhibition,[13]; at 3.7 µM,20%
same,growth inhibition,[13]; at 11.0 µM,17%
same,growth inhibition,[13]; at 33.0 µM,24%
same,growth inhibition,[13]; at 100.0 µM,68%
same,growth inhibition,[14]; at 1.2 µM,-7%
same,growth inhibition,[14]; at 3.7 µM,5%
same,growth inhibition,[14]; at 11.0 µM,8%
same,growth inhibition,[14]; at 33.0 µM,21%
same,growth inhibition,[14]; at 100.0 µM,39%
same,growth inhibition,[15]; [17],57%
same,growth inhibition,[15]; [18],95% (active)
same,growth inhibition,[15]; at 50.0 µM,0%
same,growth inhibition,[16]; at 1.2 µM,13%
same,growth inhibition,[16]; at 3.7 µM,15%
same,growth inhibition,[16]; at 11.0 µM,15%
same,growth inhibition,[16]; at 33.0 µM,39%
same,growth inhibition,[16]; at 100.0 µM,90% (active)
